Measured values: PubChem BioAssay AID1159580 (chemical genetic matrix, 2015)
Where “and” joins values, the source holds several entries; their conditions need not be identical. Identical values can stand only once. The campaign covered roughly 5,500 compounds. About 2,000 (36%) were called active. Not shown: some 18% with an inconclusive outcome. Rule as the data show it: active = normalized growth mostly below about 0.91 (no sharp cut-off); inconclusive = no clear call, values can overlap the other calls; inactive = mostly above about 0.92. This is one part of the list.

Test: chemical genetic growth profiling, strain panel (AID 1159580);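 also: tested at 20 µM; growth read once vehicle control cultures reached saturation at 30 °C; 1 = growth at the plate median or of vehicle wells; lower values mean less growth of the strain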
Details: S. cerevisiae deletion strains, growth OD

Measured: normalized growth

C[C@H]1C(=O)CCC2[C@]3(C)CC[C@@]4(C)C5CC(C)(C)CC[C@]5(C)CC[C@]4(C)C3CC[C@@]21C (stereo partly drawn)
inactive: locus YAL021C, strain ccr4, active compounds read low 0.979 | locus YAL026C, strain drs2, active compounds read low 1.02 | locus YAL030W, strain snc1, active compounds read low 1 | locus YBL061C, strain skt5, active compounds read low 1 | locus YBR009C, strain hhf1, active compounds read low 1.02 | locus YBR023C, strain chs3, active compounds read low 1 | locus YBR171W, strain sec66, active compounds read low 1 | locus YBR229C, strain ROT2, active compounds read low 1.02 | locus YBR231C, strain swc5, active compounds read low 0.997 | locus YBR279W, strain paf1, active compounds read low 1.01 | locus YCL011C, strain gbp2, active compounds read low 1.01 | locus YCL016C, strain dcc1, active compounds read low 1 | locus YCL029C, strain bik1, active compounds read low 0.968 | locus YCL061C, strain MRC1, active compounds read low 1.01 | locus YCL069W, strain vba3, active compounds read low 1.01 | locus YCR088W, strain abp1, active compounds read low 1.01 | locus YDL005C, strain med2, active compounds read low 0.995 | locus YDL035C, strain GPR1, active compounds read low 0.983 | locus YDL040C, strain nat1, active compounds read low 1.01 | locus YDL074C, strain BRE1, active compounds read low 0.955 | locus YDL101C, strain DUN1, active compounds read low 1.02 | locus YDL134C, strain PPH21, active compounds read low 0.97 | locus YDL185W, strain tfp1, active compounds read low 1.02 | locus YDR001C, strain nth1, active compounds read low 1 | locus YDR069C, strain doa4, active compounds read low 0.992 | locus YDR101C, strain arx1, active compounds read low 0.981 | locus YDR137W, strain rgp1, active compounds read low 0.987 | locus YDR159W, strain sac3, active compounds read low 0.981 | locus YDR162C, strain NBP2, active compounds read low 0.857 | locus YDR195W, strain ref2 0.966 | locus YDR297W, strain sur2, active compounds read low 0.996 | locus YDR318W, strain mcm21, active compounds read low 0.991 | locus YDR334W, strain swr1, active compounds read low 1 | locus YDR335W, strain msn5, active compounds read low 1.02 | locus YDR388W, active compounds read low 1 | locus YDR392W, strain spt3, active compounds read low 0.934 | locus YDR502C, strain sam2, active compounds read low 0.97 | locus YEL003W, strain gim4, active compounds read low 1.01 | locus YEL037C, strain rad23, active compounds read low 0.999 | locus YEL061C, strain CIN8 (second series), active compounds read low 1.01 | locus YEL061C, strain CIN8, active compounds read low 1.02 | locus YER015W, strain faa2, active compounds read low 1.01 | locus YER016W, strain bim1, active compounds read low 0.994 | locus YER110C, active compounds read low 1.01 | locus YER111C, strain swi4, active compounds read low 0.998 | locus YER155C, strain BEM2 (second series), active compounds read low 0.995 | locus YER155C, strain BEM2, active compounds read low 1.03 | locus YER167W, strain BCK2, active compounds read low 0.98 | locus YFR010W, strain ubp6, active compounds read low 1.01 | locus YGL078C, strain dbp3, active compounds read low 1.04 | locus YGL086W, strain mad1, active compounds read low 0.974 | locus YGL167C, strain pmr1, active compounds read low 1 | locus YGL173C, strain kem1, active compounds read low 1.01 | locus YGL227W, strain vid30, active compounds read low 1 | locus YGL240W, strain doc1, active compounds read low 0.978 | locus YGL248W, strain PDE1, active compounds read low 0.978 | locus YGL253W, strain hxk2, active compounds read low 1.03 | locus YGR135W, strain pre9, active compounds read low 1.01 | locus YGR252W, strain gcn5, active compounds read low 0.902 | locus YHR013C, strain ard1, active compounds read low 1.01 | locus YHR027C, strain rpn1, active compounds read low 1.01 | locus YHR030C, strain SLT2, active compounds read low 1.04 | locus YHR079C, strain IRE1 (second series), active compounds read low 1.02 | locus YHR079C, strain IRE1, active compounds read low 1.04 | locus YHR094C, strain hxt1, active compounds read low 1.01 | locus YHR129C, strain ARP1, active compounds read low 1 | locus YHR142W, strain chs7, active compounds read low 1.03 | locus YHR200W, strain rpn10, active compounds read low 0.951 | locus YIL066C, strain RNR3, active compounds read low 0.969 | locus YIL073C, strain SPO22, active compounds read low 1.02 | locus YIL125W, strain kgd1, active compounds read low 1 | locus YIR030C, strain dcg1, active compounds read low 1.02 | locus YJL092W, strain hpr5, active compounds read low 1.01 | locus YJL095W, strain BCK1 (second series), active compounds read low 0.999 | locus YJL095W, strain BCK1, active compounds read low 0.936 and 1.01 | locus YJL115W, strain asf1, active compounds read low 1 | locus YJL129C, strain trk1, active compounds read low 1.01 | locus YJL134W, strain LCB3, active compounds read low 1.03 | locus YJL154C, strain vps35, active compounds read low 1 | locus YJL164C, strain tpk1, active compounds read low 1.01 | locus YJL166W, strain qcr8, active compounds read low 1 | locus YJL168C, strain set2, active compounds read low 1.02 | locus YJL187C, strain SWE1 (second series), active compounds read low 0.995 | locus YJL187C, strain SWE1, active compounds read low 1 | locus YJR043C, strain POL32, active compounds read low 0.949 | locus YJR066W, strain TOR1, active compounds read low 0.984 | locus YKL009W, strain mrt4, active compounds read low 1.03 | locus YKL068W, active compounds read low 1.02 | locus YKL085W, strain MDH1 (second series), active compounds read low 1.01 | locus YKL085W, strain MDH1, active compounds read low 1.01 | locus YKL160W, strain elf1, active compounds read low 1.01 | locus YKL190W, strain CNB1, active compounds read low 1.02 | locus YKR026C, strain gcn3, active compounds read low 0.999 | locus YKR091W, strain srl3, active compounds read low 1.01 | locus YLL001W, strain dnm1, active compounds read low 1 | locus YLL026W, active compounds read low 1 | locus YLL041C, strain sdh2, active compounds read low 1.01 | locus YLR027C, strain aat2, active compounds read low 1 | locus YLR039C, strain RIC1, active compounds read low 0.738 | locus YLR058C, strain SHM2, active compounds read low 0.994 | locus YLR102C, strain apc9, active compounds read low 1.02 | locus YLR113W, strain HOG1, active compounds read low 0.965 | locus YLR221C, strain rsa3, active compounds read low 0.995 | locus YLR258W, strain gsy2, active compounds read low 1 | locus YLR262C, strain YPT6 (second series), active compounds read low 1.01 | locus YLR268W, strain sec22, active compounds read low 0.985 | locus YLR320W, strain mms22, active compounds read low 1.01 | locus YLR342W, strain FKS1 (second series), active compounds read low 0.992 | locus YLR342W, strain FKS1, active compounds read low 1 | locus YLR357W, strain rsc2, active compounds read low 0.977 | locus YLR370C, strain arc18, active compounds read low 1.02 | locus YLR371W, strain rom2, active compounds read low 1 | locus YLR384C, strain iki3, active compounds read low 0.978 | locus YLR418C, strain cdc73, active compounds read low 0.876 | locus YML016C, strain PPZ1, active compounds read low 1.01 | locus YML032C, strain rad52, active compounds read low 0.953 | locus YML120C, strain ndi1, active compounds read low 0.998 | locus YML124C, strain tub3, active compounds read low 1.02 | locus YMR058W, strain fet3, active compounds read low 1.02 | locus YMR078C, strain ctf18, active compounds read low 1.01 | locus YMR125W, strain sto1, active compounds read low 0.995 | locus YMR129W, active compounds read low 0.996 | locus YMR205C, strain PFK2, active compounds read low 1.02 | locus YMR223W, strain ubp8, active compounds read low 0.994 | locus YMR231W, strain pep5, active compounds read low 0.996 | locus YMR263W, strain SAP30, active compounds read low 1.02 | locus YMR307W, strain GAS1, active compounds read low 1.04 | locus YNL067W, strain RPL9B, active compounds read low 1.02 | locus YNL071W, strain lat1, active compounds read low 1.01 | locus YNL153C, strain GIM3, active compounds read low 1.01 | locus YNL183C, strain NPR1, active compounds read low 0.981 | locus YNL209W, strain ssb2, active compounds read low 1.02 | locus YNL233W, strain BNI4, active compounds read low 1.01 | locus YNL248C, strain rpa49, active compounds read low 0.919 | locus YNL250W, strain rad50, active compounds read low 1.03 | locus YNL271C, strain bni1, active compounds read low 1.01 | locus YNL298W, strain CLA4, active compounds read low 0.993 | locus YNL307C, strain MCK1, active compounds read low 0.984 | locus YNL322C, strain KRE1 (second series), active compounds read low 0.985 | locus YNR049C, strain mso1, active compounds read low 0.994 | locus YOL006C, strain TOP1, active compounds read low 0.757 | locus YOL012C, strain htz1 1.29 | locus YOL147C, strain pex11, active compounds read low 0.987 | locus YOR001W, strain rrp6, active compounds read low 0.98 | locus YOR061W, strain CKA2, active compounds read low 0.985 | locus YOR069W, strain VPS5, active compounds read low 1.01 | locus YOR070C, strain gyp1, active compounds read low 0.996 | locus YOR080W, strain dia2, active compounds read low 1 | locus YOR083W, strain WHI5, active compounds read low 1.01 | locus YOR106W, strain vam3, active compounds read low 1.02 | locus YOR136W, strain idh2, active compounds read low 0.994 | locus YOR144C, strain elg1, active compounds read low 1 | locus YOR184W, strain ser1, active compounds read low 0.967 | locus YOR231W, strain MKK1, active compounds read low 0.985 | locus YOR265W, strain rbl2, active compounds read low 0.993 | locus YOR270C, strain vph1, active compounds read low 1.05 | locus YOR290C, strain snf2, active compounds read low 0.991 | locus YOR316C, strain cot1, active compounds read low 1.01 | locus YPL051W, strain arl3, active compounds read low 0.999 | locus YPL055C, strain LGE1, active compounds read low 0.938 | locus YPL078C, strain atp4, active compounds read low 1.03 | locus YPL106C, strain sse1, active compounds read low 0.989 | locus YPL240C, strain hsp82, active compounds read low 0.997 | locus YPL256C, strain CLN2, active compounds read low 1.05 | locus YPR119W, strain clb2, active compounds read low 1.02 | locus YPR141C, strain kar3, active compounds read low 1.02 | locus YPR163C, strain tif3, active compounds read low 0.993 | locus YPR167C, strain met16, active compounds read low 1.01 | strain wtn01, active compounds read low 0.948
active: locus YBR021W, strain FUR4, active compounds read low 0.713 | locus YDL192W, strain arf1, active compounds read low 0.901 | locus YKR001C, strain vps1, active compounds read low 0.876 | locus YNR052C, strain pop2, active compounds read low 0.851
